Screening results (PubChem)
SW480 rereplic = inducers of DNA re-replication in SW480 colon cancer cells; SW480 DNA re-replication, Hoechst DNA content imaging, 48 h; Potency, µM (top dose mostly 46.1 µM), inactives show top-dose re-replication activation, hits mostly activators; 340,000 tested, 1.8% active; AID 624297; note: % of control where 0% means no effect; nearly all actives have a fitted effect of over 55% in size
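Per well, 250 cells were exposed to pinned compound for 48 hr. Nuclear DNA was visualised with Hoechst (40 min, 37 C) and total object intensity recorded by fluorescence scanning.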
PINK1 expr mod = changes PINK1 expression; PINK1 immunofluorescence, high-content cytometry, 24 h; Potency, µM (series often up to 76.6 µM), for inactives: top-dose activation (PINK1 increase), most hits filed as activators; 410,000 tested, 0.2% active; active = well fitted activation curve with a large enough effect; inconclusive = small, poorly fitted or top-dose-only effect; cell line not stated here; note: % of control where 0% means no effect; nearly all actives have a fitted effect of over 65% in size
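Stable cell line, 250 cells/well, 12 h attachment; compounds pinned at 5 concentrations, 24 h; CCCP control. Fixed with nuclear dye, primary antibodies 12 h at 10 degrees C, secondary plus cell stain; laser-scanning cytometer read.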
KB-V1 MDR tox = KB-V1 MDR subline cytotoxicity; KB-V1 MDR cells viability, CellTiter-Glo, 72 h; Potency, µM (highest dose often 46.1 µM), hits mostly cytotoxic; 400,000 tested, 3.4% active; AID 1347076; note: % is set by controls: 0 for no effect and ±100 for the full control effect; nearly all actives have a fitted effect of over 60% in size
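Drug-selected KB-V1 cells, grown in DMEM lacking phenol red with 10% FBS, receive compound titrations; after three days at 37 degrees C, surviving cell ATP is quantified by CellTiter-Glo luminescence and responses normalized and curve-fitted.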
MCF10A rerep = DNA re-replication induction in MCF 10a cells; MCF 10A DNA re-replication, Hoechst nuclear intensity, 48 h; Potency, µM (top dose mostly 46.1 µM), inactives show top-dose activity, positive = re-replication, most hits filed as activators; 350,000 tested, 2.9% active; note: % of control where 0% means no effect; nearly all actives have a fitted effect of over 50% in size
KB-3-1 cytotox = KB-3-1 parental cell cytotoxicity. KB-3-1 viability, CellTiter-Glo ATP luminescence, 72 h. 400,000 tested, 1.4% active. AID 1347075. Potency, µM (titrated, usually from 46.1 µM), hits mostly cytotoxic; note: % is set by controls: 0 for no effect and ±100 for the full control effect; nearly all actives have a fitted effect of over 60% in size
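Here the drug-naive KB-3-1 line serves as comparator for MDR sub-line selectivity; cells received compound titrations, 72 h at 37 °C, then CellTiter-Glo readout.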
Starred values were filed as active, the others as inactive; i = inactive; ? = inconclusive; · = no result shown; ! = repeats disagree; [ ] = dose if it differs, or a comment. This is a sample that favours compounds with a hit; in the whole collection about 6.7% have one here. Unless noted, calls come from the whole dose curve; as a rule, active = well fitted curve in the direction sought with a large enough effect; inconclusive = small, poorly fitted or top-dose-only effect, or another doubt; inactive = no such curve, though single readings can be large; an effect the other way counts as inactive or inconclusive. Potency is the fitted concentration of half-maximal effect.

SMILES | SW480 rereplic | PINK1 expr mod | KB-V1 MDR tox | MCF10A rerep | KB-3-1 cytotox
c1ccc(-c2nn3c(Cn4nnc5ccccc54)nnc3s2)nc1 | -14.5% | 8.6%[38.3 µM] | 18.4µM* | 14.9% | i
CCOC(=O)c1c(C)[nH]c(C(=O)COC(=O)c2cnccn2)c1C | -10.2% | 1.9% | i | ? | i
COc1cc(/C=N/Nc2ccccn2)cc(OC)c1O | 18.8% | -0.4% | i | -17.4% | i
O=C(CSc1nc2ccccc2n1S(=O)(=O)c1cccc([N+](=O)[O-])c1)NCCc1ccccc1 | -1.8% | 12.5% | 3.66µM* | 14.5% | ?
Nc1nc(CN2CCN(c3ccccc3F)CC2)nc(Nc2ccc3c(c2)OCCO3)n1 | 40.0% | -7.8%[38.3 µM] | 9.2µM* | ? | ?
O=C(c1ccc(Cl)nc1)c1cccs1 | -9.8% | -2.3% | i | -1.9% | i
O=C(/C=C/c1cccnc1)c1ccc(NC(=O)c2cccc(Br)c2)cc1 | 2.2% | 16.3% | 7.94µM* | 2.2% | ?
O=S(=O)(NCC1OCCc2ccccc21)c1ccc(S(=O)(=O)N2CCOCC2)cc1 (stereo not drawn) | 0.5% | -1.7%[38.3 µM] | 20.6µM* | -6.7% | i
COc1cccc(-c2cnc(C(O)c3c(C)cccc3C)[nH]2)c1 (stereo not drawn) | · | 2.0% | i | · | i
O=C(NN=Cc1cccc2ccccc12)C(=O)NN=Cc1cccc2ccccc12 | ? | 12.1% | i | 2.31µM* | ?
Cc1ccc(C(=O)N2CC(=O)Nc3ccc(C)cc3C2c2ccccc2)cc1 (stereo not drawn) | 4.2% | 3.4% | i | 21.6% | i
CCOc1ccc(-c2nnc(SCC(=O)Nc3cccc(C#N)c3)o2)cc1 | · | -0.9% | i | · | i
Cc1ccc(NC(=O)C2CCC(CNS(=O)(=O)c3cccs3)CC2)cc1C (stereo not drawn) | · | -0.1% | · | · | ·
Cc1cc(C)c(C(=O)COC(=O)c2cccc(S(=O)(=O)NCc3ccccc3)c2)cc1C | 8.5% | -0.7% | 18.4µM* | 12.7% | i
Cn1cnc([N+](=O)[O-])c1Cl | -12.7% | -1.2% | i | ? | i
CCN(CC)C(=O)c1oc2ccc(S(=O)(=O)N3CCCCCC3)cc2c1C | 3.4% | -0.2%[38.3 µM] | 13µM* | 29.9% | i
Cc1ccc2[nH]c(CSc3ccccc3)cc(=O)c2c1 | -5.5% | 3.3% | ? | 12.3% | i
Cc1sc2ncnc(N(C)Cc3ccco3)c2c1C | -0.6% | -2.0% | ? | -7.0% | i
O=C1CC(N2CCOCC2)C(=O)N1c1cc(Cl)cc(Cl)c1 (stereo not drawn) | 0.7% | -0.1%[38.3 µM] | i | 0.7% | i
Cc1ccccc1OCc1nc2ccccc2c(=O)n1/N=C/c1cn[nH]c1-c1ccccc1 | ? | -3.7% | 13µM* | ? | ?
COc1c(Cl)cc(C(=O)Nc2ccccc2-c2ccccc2)cc1Cl | 7.2% | 6.3% | 14.6µM* | ? | 20.6µM*
Cc1cc(S(=O)(=O)NCC(c2ccccc2)c2ccccc2)ccc1-n1cnnn1 | -7.6% | -5.6%[38.3 µM] | 18.4µM* | 3.7% | i
O=C(O)c1c(-c2ccc(Cl)cc2)cn2ccccc12 | 18.4µM* | 1.9% | i | ? | i
CC(C)(C)c1nc(-c2ccccc2)nc2c1OCCC2 | -2.8% | 11.0% | ? | 25.9µM* | i
CCOC(=O)CNC(=O)C(Cc1ccccc1)NS(=O)(=O)c1cccs1 (stereo not drawn) | 1.0% | -2.3% | i | 20.6µM* | i
SMILES | SW480 rereplic | PINK1 expr mod | KB-V1 MDR tox | MCF10A rerep | KB-3-1 cytotox
COc1cc(=O)n2c(c1C(=O)N(C)Cc1nonc1C)CCN(Cc1cc(F)ccc1F)CC2 | · | -1.3% | · | · | ·
CC(C)C(=O)Nc1nc2cc3c(cc2s1)OCO3 | -4.4% | 1.0% | i | -0.9% | i
COc1ccc(N2CC(NC(=O)Cc3cccs3)CC2=O)cc1 (stereo not drawn) | · | 0.4% | · | · | ·
OC(COc1c(F)cc(Br)cc1F)CN1CCN(c2ccc(F)cc2)CC1 (stereo not drawn) | -3.5% | ? | 16.4µM* | 17.4% | ?
COc1ccc2nc3c(cc2c1)c(NC(=O)C1CCCO1)nn3CC(C)C (stereo not drawn) | ? | 4.6% | i | 7.5% | i
Cc1ccc(OCCn2c(CNc3cccc(C)c3)nc3ccccc32)cc1 | · | 1.9% | i | · | i
CCOC(=O)c1sc2nc(C3CC3)cc(-c3ccc(F)cc3)c2c1N | 18.4µM* | 1.3% | 14.6µM* | ? | i
